Source: PubChem (National Center for Advancing Translational Sciences (NCATS))
ClpP mod = qHTS Assay for Activators of ClpP | ATP-dependent Clp protease proteolytic subunit (Bacillus subtilis (strain 168)), P80244 | purified B. subtilis ClpP, FRET peptide cleavage, 20 min | Potency, µM (series often up to 57.5 µM) | 340,000 tested, 1.9% active; active = well fitted falling curve with a large enough effect; inconclusive = small, poorly fitted or top-dose-only effect; inactive = no such curve, though single readings can be large or run the other way; also: the source files actives as falling curves though it sought activators and does not explain the sign; nearly all actives have a fitted effect of over 65% in size
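Purified B. subtilis ClpP, 10 microg/mL final in Tris/HCl pH8 with KCl, BSA, glycerol and Tween-20, cleaved an Abz/nitrotyrosine-quenched decapeptide. Fluorescence (ex 320, em 430) was read at 0 and 20 min at room temperature. Delta was normalized to 5.8 microM ADEP and DMSO/no-enzyme controls.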
Mito fusion yeast = blocks mitochondrial division or promotes mitochondrial fusion; S. cerevisiae fusion-defective mutant growth rescue, CellTiterGlo 48 h; Potency, µM (titrated, usually from 46.1 µM), hits mostly activators; 320,000 tested, 0.23% active; AID 485298; also: nearly all actives have a fitted effect of over 45% in size
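S. cerevisiae fusion-defective temperature-sensitive mutants (e.g. fzo1-1, mgm1-5) grown 48 h at 37C in YPEG (ethanol/glycerol non-fermentable) medium with 23 nl compound per well; growth rescue read as CellTiterGlo luminescence.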
LDHA inh = LDHA (human) enzyme inhibition | AID 1347041 | activity change, % (values are at about 110 or 230 µM) | 480,000 tested, 0.15% active | purified LDHA, NADH/diaphorase-resazurin fluorescence; hits give low values; in the data active = activity change below about -30%; inconclusive = mostly about -25% to -30%
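LDH5 2 nM; NADH 0.06 mM, pyruvate 0.2 mM; 200 mM Tris pH 7.4, EDTA, Tween-20; 5 min RT. Detection: diaphorase 0.133 mg/mL + resazurin 37 µM, fluorescence ex540/em590 at 0 and 20 min; normalized to enzyme-free and DMSO wells.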
S-ASM inh = inhibitors of human secretory acid sphingomyelinase | P17405 | placental ASM, HMU-PC fluorogenic substrate, 60 min | Potency, µM (doses to about 57.5 µM), usual class: inhibitors | 340,000 tested, 0.006% active | AID 504937
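HMU-PC0 cleavage (9 uM final) by human placental ASM, 60 min at 37 °C following 10 min compound exposure at RT; stopped at pH 10, fluorescence Ex 386/Em 447 nm.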
IDH1 R132H inh = human IDH1 R132H inhibition; Potency, µM (series often up to 76.6 µM), actives largely listed as inhibitors; 390,000 tested, 0.093% active; AID 602179; IDH1-R132H enzyme, NADPH consumption, diaphorase/resazurin fluorescence; also: nearly all actives have a fitted effect of over 65% in size
Target sequence (O75874 whole entry R132H, stated change not applied): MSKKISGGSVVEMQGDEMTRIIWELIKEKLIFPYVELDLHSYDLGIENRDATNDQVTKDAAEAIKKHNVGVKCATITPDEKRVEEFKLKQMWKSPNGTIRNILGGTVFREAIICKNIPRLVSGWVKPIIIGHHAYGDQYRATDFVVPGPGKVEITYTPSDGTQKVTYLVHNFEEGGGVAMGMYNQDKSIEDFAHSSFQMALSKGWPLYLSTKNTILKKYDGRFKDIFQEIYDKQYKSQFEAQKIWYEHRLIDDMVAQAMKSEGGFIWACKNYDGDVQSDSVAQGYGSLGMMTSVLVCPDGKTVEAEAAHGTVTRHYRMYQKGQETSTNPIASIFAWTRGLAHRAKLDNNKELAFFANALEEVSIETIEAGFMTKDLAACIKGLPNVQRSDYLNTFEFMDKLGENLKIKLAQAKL
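IDH1-R132H (0.5 ug/mL dispensed) in pH 7.5 Tris buffer was preincubated 30 min with compound, then given a substrate mix of 0.016 mM NADPH and 2 mM alpha-KG for 80 min at room temperature; remaining NADPH was read by diaphorase/resazurin fluorescence.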
RGS4 inhibitor = inhibitors of human regulator of G protein signaling 4. Transcreener GDP fluorescence polarization, RGS4-accelerated GTP hydrolysis. Potency, µM (top dose mostly 114 µM), actives largely listed as inhibitors. 390,000 tested, 0.039% active. AID 504845; also: nearly all actives have a fitted effect of over 75% in size
Target sequence (P49798 whole entry, looked up): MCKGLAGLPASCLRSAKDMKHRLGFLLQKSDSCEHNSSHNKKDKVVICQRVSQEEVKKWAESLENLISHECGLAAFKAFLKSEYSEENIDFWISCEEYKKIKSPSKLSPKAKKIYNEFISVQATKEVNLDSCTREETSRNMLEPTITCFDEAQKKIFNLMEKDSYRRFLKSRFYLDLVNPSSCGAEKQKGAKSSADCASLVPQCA
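MLSMR compounds (23 nl, pin-transferred) preincubated 10 min at room temperature with a 500nM (2x) first reagent, then RGS4 at 900nM (2x) plus Transcreener GDP mix added; fluorescence polarization (620/688 nm) read before and after 90 min at 30 °C.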
Large screens that a line does not name were inactive. The entries come from a sample that favours hits as a whole. Unless noted, calls follow the shape of the dose curve; as a rule, active = well fitted curve in the direction sought with a large enough effect; inconclusive = small, poorly fitted or top-dose-only effect, or another doubt; inactive = no such curve, though single readings can be large; an effect the other way counts as inactive or inconclusive.

O=c1c(S(=O)(=O)c2ccccc2)cn(Cc2ccccc2)c2cc(N3CCOCC3)c(F)cc12	ClpP mod 28µM (no result: Mito fusion yeast, S-ASM inh)
Nc1nsc2ccccc12	ClpP mod 31.6µM, Mito fusion yeast inconclusive
CC(C)=CCN1CCN(Cc2nc(-c3ccc(F)cc3)cs2)CC1CCO (stereo not drawn)	none
O=c1c(S(=O)(=O)c2ccccc2)cn(Cc2cccc(F)c2)c2cc(N3CCOCC3)c(F)cc12	ClpP mod 28µM (no result: Mito fusion yeast, S-ASM inh)
COc1cccc(C2C(C#N)=C(C)NC3=C2C(=O)CC(C)(C)C3)c1 (stereo not drawn)	ClpP mod 25.1µM
Cc1ccc2cc3c(N)c(C(=O)Nc4c(C)[nH]c(=O)[nH]c4=O)sc3nc2c1	ClpP mod 16µM
O=C(O)CN1C(=O)/C(=C\c2ccccc2OCc2ccc(F)cc2)SC1=S	none
CC(C)(C)c1[nH]nc2c1[C@@H](c1ccccc1C(F)(F)F)C(C#N)=C(N)O2	none (no result: ClpP mod, Mito fusion yeast, S-ASM inh, IDH1 R132H inh, RGS4 inhibitor)
CCOc1ccc(C2(c3cccc(Br)c3)CCCCC2)cc1	none (no result: ClpP mod, Mito fusion yeast, S-ASM inh, IDH1 R132H inh, RGS4 inhibitor)
Cc1cc(C)n(-c2ccc(C(=O)OCC(=O)NC(=O)NC3CCCC3)cc2)n1	none (no result: ClpP mod, Mito fusion yeast, S-ASM inh, IDH1 R132H inh, RGS4 inhibitor)
Cc1cccc(N2CC(C(=O)OCC(=O)Nc3sccc3C(N)=O)CC2=O)c1C (stereo not drawn)	none (no result: ClpP mod, Mito fusion yeast)
COc1ccc(-c2ocnc2C(=O)Nc2ccc(C)cc2)cc1	none (no result: ClpP mod, Mito fusion yeast, S-ASM inh, IDH1 R132H inh, RGS4 inhibitor)
Cc1ccc(-c2nc(N)sc2CC(=O)OCC(=O)Nc2cccc3ccccc23)cc1	none (no result: ClpP mod, Mito fusion yeast, S-ASM inh, IDH1 R132H inh, RGS4 inhibitor)
Cc1cc2c(nn1)CCC/C2=N\O	ClpP mod 18µM
Cc1nc(Oc2ccc3ccc(=O)oc3c2)c2c3c(sc2n1)CC(C)CC3 (stereo not drawn)	none (no result: ClpP mod, Mito fusion yeast, S-ASM inh, IDH1 R132H inh, RGS4 inhibitor)
COCCNC(=S)N/N=C(\C)c1ccccc1O	ClpP mod inconclusive
Nc1ccc(-n2c(N)c(C(=O)NCc3ccc4c(c3)OCO4)c3nc4ccccc4nc32)cc1	none (no result: Mito fusion yeast)
CC(=O)Nc1nc2n(n1)C(c1ccccc1)C=C(c1ccccc1)N2 (stereo not drawn)	ClpP mod 28.2µM
Cc1nc2cc(-c3ccc(Cl)cc3)nn2c(C)c1CCC(=O)NC(C)c1ccc2c(c1)OCCO2 (stereo not drawn)	Mito fusion yeast 18µM
CCN(CC)C(=O)c1sc2nc(N3CCOCC3)c3c(c2c1N)CCCC3	ClpP mod 25µM, RGS4 inhibitor inconclusive
COc1ccc2[nH]c(C(=O)NCc3cccnc3)c(C)c2c1	none (no result: ClpP mod, Mito fusion yeast, S-ASM inh, IDH1 R132H inh, RGS4 inhibitor)
COCCCNC(=O)c1c(N)n(-c2ccc(S(N)(=O)=O)cc2)c2nc3ccccc3nc12	ClpP mod 16µM
Cc1cc(C)n(-c2ccc(C(=O)OCC(=O)NC3CCS(=O)(=O)C3)cc2)n1 (stereo not drawn)	LDHA inh -30 (no result: ClpP mod, Mito fusion yeast, S-ASM inh, IDH1 R132H inh, RGS4 inhibitor)
CCCn1c(=O)[nH]c(=O)c2c1nc(-c1ccc(OC(F)(F)C(F)C(F)(F)F)cc1)n2CCOC (stereo not drawn)	ClpP mod 28µM
Cn1c(=O)c2c(ncn2CC(=O)N(CCc2cccs2)Cc2cccs2)n(C)c1=O	none (no result: ClpP mod, Mito fusion yeast, S-ASM inh, IDH1 R132H inh, RGS4 inhibitor)
CC(C)(C)NC(=O)C(c1cccs1)N(CC1CCCO1)C(=O)Cn1nnc(-c2cccs2)n1 (stereo not drawn)	Mito fusion yeast 7.08µM
O=C1CC(c2cccc(O)c2)c2ncn(-c3ccccc3F)c2N1 (stereo not drawn)	none (no result: ClpP mod, Mito fusion yeast, S-ASM inh, IDH1 R132H inh, RGS4 inhibitor)
CSc1ccc(/C=N/NC(=O)CNc2cccc3ccccc23)cc1	none (no result: ClpP mod)
O=C(Nc1ccccc1N1CCCCC1)c1ncoc1-c1ccc(F)cc1	ClpP mod 28µM
CC12CCC(C(=O)N3CCc4ccccc43)(CC1=O)C2(C)C (stereo not drawn)	Mito fusion yeast 14.1µM
CCc1ccc(CNC(=O)c2ccc(CSc3nc4ccncc4n3Cc3ccccc3)cc2)cc1	ClpP mod 32µM (no result: Mito fusion yeast, S-ASM inh)
COc1ccc(-n2nc(C(=O)NCc3ccco3)c3ccccc3c2=O)cc1	ClpP mod 22µM
COc1ccc(C2C3=C(CC(C)(C)CC3=O)Nc3c2c(=O)n(C)c(=O)n3C)cc1OC (stereo not drawn)	RGS4 inhibitor inconclusive
CCc1ccc(NC(=O)CSc2nc3cc(C(=O)OC)ccc3c(=O)n2Cc2ccco2)cc1	none
COC(=O)C(C)Oc1cc(OC(C)C(=O)OC)c2c(C)c(Cl)c(=O)oc2c1 (stereo not drawn)	none (no result: ClpP mod)
